This is a sample that favours compounds with a hit; in the whole collection about 12% have one here.
WT yeast gro inh: growth inhibition of WT yeast, mitochondrial fusion screen. inhibition, % at 10 µM. AID 1362. actives 2.1% (n = 190,000). mitochondrial fusion phenotypic screen, WT strain; in the data active = inhibition above about 58%; tested in S. cerevisiae
ROMK mod: modulators of human ROMK potassium channel; P48048; Tet-inducible ROMK, thallium flux fluorescence; actives lie on both sides; B-score at 10 µM; actives 2% (n = 130,000); AID 1918;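 active = signal ratio slope over the read window, or its plate-corrected B-score, at least 3 SD from the plate mean, either direction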;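 note: B-score of the F/F0 ratio slope over 7 to 12 s after thallium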
Target sequence (P48048 whole entry, looked up): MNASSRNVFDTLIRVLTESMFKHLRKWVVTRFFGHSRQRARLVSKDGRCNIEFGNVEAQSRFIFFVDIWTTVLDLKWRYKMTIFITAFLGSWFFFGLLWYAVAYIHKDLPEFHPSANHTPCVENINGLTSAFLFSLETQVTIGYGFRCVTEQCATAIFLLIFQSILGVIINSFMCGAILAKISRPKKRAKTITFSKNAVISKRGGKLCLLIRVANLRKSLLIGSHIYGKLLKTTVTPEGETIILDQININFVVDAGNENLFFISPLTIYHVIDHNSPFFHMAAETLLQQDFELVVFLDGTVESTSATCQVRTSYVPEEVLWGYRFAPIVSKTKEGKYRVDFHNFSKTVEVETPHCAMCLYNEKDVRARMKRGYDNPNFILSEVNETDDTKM
m-calpain inh: inhibitors of pig calpain II | actives 0.37% (n = 220,000) | AID 1236 | purified calpain II, fluorogenic peptide substrate, 30 min | inhibition, % at 16 µM;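 active = inhibition above about 50%, limit read from the data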
KCC2 mod: KCC2 (human) Cl- transport modulation; Q9H2X9; B-score of Tl+ flux slope (higher = more flux/activation; lower = inhibition) at 10 µM; KCC2 cells, thallium flux FluoZin-2 fluorescence; actives 2.2% (n = 190,000);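 active = thallium flux slope and its plate-corrected score both differing from the plate sample mean at a set confidence after two filtering rounds, in either direction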;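 note: slope of fluorescence scaled to starting intensity during 10 to 20 s after thallium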
Lmaj promast: reduces viability of Leishmania major promastigotes | inhibition, % at 10 µM | resazurin fluorescence viability | actives 9% (n = 200,000); in the data active = inhibition above about 50%;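 note: promastigotes grown with compound for 44 hours at 28 °C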
The depositor's hits bear a star; i = inactive; x = no result given.

SMILES	WT yeast gro inh	ROMK mod	m-calpain inh	KCC2 mod	Lmaj promast
C#Cc1ccc([C@H]2C=C(C(=O)NC3CC3)O[C@@H](OCC)[C@@H]2CCCO)cc1	-7	x	4	-1.2	-3
Cc1cccc2cc(CN(Cc3cccs3)S(=O)(=O)c3ccc4c(c3)OCCO4)c(=O)[nH]c12	6	x	-14	-0.58	17
CCCn1c(N)c(N(CCOC)C(=O)/C=C/c2ccc(C(=O)OC)cc2)c(=O)[nH]c1=O	19	-0.42	18	-0.041	-3
O=C(N/N=C/c1ccc[nH]1)c1cc(-c2cccs2)nc2ccccc12	26	0.73	-70	-0.81	26
O=C(COC(=O)/C=C/c1ccccc1)NCC1CCCO1 (stereo not drawn)	-5	1.4	2	0.27	-6
O=C(CCN1CCCCC1)c1ccccc1	-13	-0.5	-30	-0.17	74*
CCCNC(=O)c1onc(CSc2ccncc2)c1C(=O)NCCC	x	x	4	0.42	x
C[C@@H](C(=O)NCc1ccccc1)[C@H]1C[C@]1(C)[C@H](NC(=O)OCc1ccccc1)c1ccccc1	20	-2.5	-2	0.33	27
Cc1nn(CC(=O)NCc2ccco2)c(C)c1[N+](=O)[O-]	x	0.37	-2	0.31	x
Cc1ccc(S(=O)(=O)Nc2ccc3oc(=O)sc3c2)c(C)c1	61*	x	-1	1.2	-5
CN1CCN(c2ccc(C(=O)c3ccc(F)cc3)cc2)CC1	-14	x	0	0.055	68*
CCN1CCN(Cc2ccc(OC)c(OCc3ccccc3)c2)CC1	8	x	-27	0.48	17
COC(=O)c1c(CCl)noc1C(=O)NCC1CCCO1 (stereo not drawn)	-10	-1.1	19	1.2	100*
Cc1c(C)c(C)c(S(=O)(=O)N2CCNCC2)c(C)c1C	0	-1.9	-11	0.26	3
O=C(Nc1ccc(Br)c(C(F)(F)F)c1)c1ccc(C(F)(F)F)cc1	x	0.34	25	-0.016	x
CC(C)(C)c1cc(C(c2cccnc2)N2CCN(CCO)CC2)cc(C(C)(C)C)c1O (stereo not drawn)	72*	-2	-1	-0.12	100*
NNc1nc2c(-c3ccc(F)cc3)nnn2c2ccccc12	34	-0.0014	-110	-0.0028	97*
Cc1cccc(OCC(=O)Nc2ccc3nc(C)sc3c2)c1	59*	0.49	21	0.02	15
O=S(=O)(c1ccccc1)N1CCN=C1SCc1ccc(Cl)cc1	46	x	1	-0.99	100*
O=Cc1cc2ccccc2nc1SCc1ccc(Cl)c(Cl)c1	19	x	15	0.45	95*
COc1ccc(C(NC(=O)c2ccccc2F)NC(=O)c2ccccc2F)cc1	-6	x	-9	0.12	-4
O=C(Cn1c(C(=O)N2CCN(C3CCCC3)CC2)cc2sccc21)c1ccccc1	0	x	-27	0.18	93*
OCc1nc2ccccc2n1CC(O)COc1ccccc1 (stereo not drawn)	0	x	-14	-0.46	-4
Cc1ccc(S(=O)(=O)N(CCC(=O)Nc2ccc(OC(F)(F)F)cc2)c2ccccc2)cc1	41	0.064	24	0.023	95*
O=C(CN1CCCc2ccccc21)N/N=C/c1ccccc1O	9	x	-16	-0.69	99*
SMILES	WT yeast gro inh	ROMK mod	m-calpain inh	KCC2 mod	Lmaj promast
Cc1cccc2sc(NNC(=O)c3ccc(S(=O)(=O)N4CC(C)CC(C)C4)cc3)nc12 (stereo not drawn)	-14	-1.1	-48	-0.26	99*
CC1N(C)c2cc(NC(=O)c3ccco3)c(P(=O)(Nc3ccc([N+](=O)[O-])cc3)N3CCOCC3)cc2C1(C)C (stereo not drawn)	11	-2.8	-93	-0.13	55*
COCCCNC(=O)CC(NCCCOC)C(=O)O (stereo not drawn)	-3	0.17	-2	-0.71	-4
Cc1ccc(NC2=CC(=O)C(=O)c3ccccc32)cc1	65*	x	22	0.58	99*
COc1cccc(CN(C)C(=O)c2cccc(OC3CCN(C4CCCC4)CC3)c2)c1	3	-0.69	-14	0.045	63*
COC(=O)c1cc(C(=O)c2ccc(Cl)cc2)n2c(=O)/c(=C\N(C)C)sc12	2	-0.18	-78	0.7	9
CCC(=O)NC(Nc1c(C)n(C)n(-c2ccccc2)c1=O)C(Cl)(Cl)Cl (stereo not drawn)	0	1.8	9	0.76	3
Cc1ccc(C)c(NC(=S)NC(NC(=O)OCc2ccccc2)C(Cl)(Cl)Cl)c1 (stereo not drawn)	-9	x	-11	-0.36	58*
CCn1cc(C(=O)NCc2ccco2)c(=O)c2cc(S(=O)(=O)N3CCc4ccccc4C3)ccc21	-6	x	-198	-2.2	97*
CCOC(=O)C1(CCOc2ccccc2)CCN(Cc2ccc3c(c2)OCCO3)CC1	29	-2.7	35	0.29	86*
COc1ccc(N2CCN(C(=O)c3ccc(Br)cc3)CC2)c([N+](=O)[O-])c1	69*	-0.37	20	0.055	0
Cc1nn(C)c(C(=O)N/N=C/c2cccc3ccccc23)c1Cl	-17	1.4	4	-0.62	-1
COc1ccc(CC(=O)Nc2cc(S(=O)(=O)N3CCCCC3)ccc2C)cc1OC	-6	-1.3	12	x	1
Clc1cccc(-c2nc(NCCN3CCOCC3)c3ccccc3n2)c1	11	1	6	0.94	75*
Cc1ccccc1C(=O)N1CCC(C(N)=O)CC1	-5	-0.59	-9	0.56	-5
Cc1ccc(N2C(=O)C3C4C=CC(CNC(=S)N5CCN(c6ccccn6)CC5)(O4)C3C2=O)cc1 (stereo not drawn)	22	-0.49	-16	0.74	3
N#Cc1cc(-c2ccccc2)c[nH]c1=O	-7	x	i	x	-3
CC1(C)C2CC=C(/C=N/NC(=O)C(N)=O)C1C2 (stereo not drawn)	x	x	17	0.87	x
CCn1c(SCC(=O)N2CCN(c3ccccc3)CC2)nnc1-c1c[nH]c2ccccc12	6	x	-7	x	58*
Cc1nn(-c2ccc(F)cc2)c(C)c1CN1CCN(CCc2ccccc2)C(CCO)C1 (stereo not drawn)	0	0.69	3	0.23	79*
OC(COc1ccc(OCc2ccccc2)cc1)CN1CCOCC1 (stereo not drawn)	-3	0.26	-21	x	97*
Nc1cccc(-n2cccc2)c1	-3	0.82	-45	-0.93	-6
Cc1ccc(-c2nn(C)c(=O)c3ccccc23)cc1S(=O)(=O)NCCN(C)C	-16	-0.12	-13	-0.68	15
CCN(CC)c1ccc(/C=N/N2CCN(c3ccccn3)CC2)cc1	x	-0.65	-7	1.9	x
Cc1ncsc1C(=O)Nc1nc2c(s1)CC(C)CC2 (stereo not drawn)	65*	0.27	0	-0.15	28
CCOC(=O)C1=C(C)NC(C)=C(C(=O)OCC)C1C(=O)OCC(N)=O	3	0.095	-41	-0.2	2
C(=N\Nc1ncnc2sc3c(c12)CCC3)/c1cccs1	58	x	-7	-0.39	21
Cc1c(CN2CCC(CO)(CCOc3ccccc3)CC2)[nH]c2c(Cl)cccc12	93*	-1.2	-17	0.28	100*
CCN1/C(=C/c2ccc3cc(C)ccc3[n+]2CC)Sc2cc(C)ccc21	75	x	17	-1.1	100*
CCN(c1ccccc1)S(=O)(=O)c1ccc(Cl)c(NC(=O)CN2CCCCCC2)c1	x	x	15	-0.37	x

High-throughput results deposited in PubChem BioAssay by several laboratories.
